According to PubChem BioAssay AID624351 (Southern Research Specialized Biocontainment Screening …, 2012):
About 1,400 (58%) of roughly 2,400 compounds were called active. The set was probably picked from earlier hits. The list shows a part of the results. Unmarked numbers belong to inactive results.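 Rule for the calls: active = inhibition of 30% or more at any tested dose; inconclusive = primary hits over the limit that were never retested; inactive = the rest.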

Experiment: coupled detection enzyme interference, dose response, artefact control for MgcRacGAP inhibitor project, biochemical, coupled enzyme counter-screen (AID 624351);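 note: signal is the ADP detection kit reading of free GDP without any GAP enzyme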;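 for inhibition: 0% = median positive control wells and 100% = median negative control wells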
Conditions: ADP Hunter coupled enzyme counter-screen, fluorescence, no MgcRacGAP; series mostly up to 80 µM; inhibition: at the top concentration

Compound | IC50 | inhibition [%]
CCOC(=O)C1CCN(Cc2ccc(-c3ccccc3)cc2)CC1 |  | 9.78
COc1cc(CN2CCN(Cc3ccc(C(F)(F)F)cc3)CC2)cc(OC)c1OC |  | 10.7
COc1ccc(CN2CCN(C(C)C(=O)N(C)Cc3cccc(F)c3)CC2)cc1OC (centres undefined) |  | 22.3
CCN(C=NC1=NN(c2cccc(C(F)(F)F)c2)CC1)CC | 33 µM (active) | 
COc1cc(/C=C/C(=O)OCC(=O)N2CCC(Cc3ccccc3)CC2)ccc1O | 49.4 µM (active) | 
CCOCCCn1c(=O)c2ccccc2n2c(=S)[nH]nc12 | 16.1 µM (active) | 
COc1ccccc1CNCC(=O)NCc1ccc(C)cc1 |  | 16.4
Nc1ccc(Cn2ccc3c4c(N)nc(N)nc4ccc32)cc1 |  | 3.98
Nc1ccc(-c2nc3ccc(N)cc3s2)cc1 | 75.8 µM (active) | 
CN1CCN(Cc2coc3c(Cl)cc(Cl)cc3c2=O)CC1 |  | 23
COc1ccc(C)cc1NCc1cccc(OC)c1OC | 70.3 µM (active) | 
CC(C)CC(=O)N1CCN(Cc2cccc([N+](=O)[O-])c2)CC1 |  | 13.1
COCCNCC(=O)Nc1nc(C)cs1 |  | 19.2
O=C1C2C3C=CC(CC3)C2C(=O)N1/N=C/c1ccc(O)c(O)c1 (centres undefined) | 64.1 µM (active) | 
COC(C(=O)N/N=C(\C)CC(=O)Nc1ccc(N(C)C)cc1)c1ccccc1 (centres undefined) | 47.7 µM (active) | 
CC(C)c1ccc(CNc2ccc(N3CCOCC3)cc2)cc1 | 7.52 µM (active) | 
N#C/C(=C/c1ccc(N2CCCCCC2)o1)c1ccc(Cl)cc1 |  | 6.82
CCOc1cc(/C=N/NC(=O)C(=O)N2CCCC2)ccc1O | 60.6 µM (active) | 
Cc1cc(O)c(C)c(O)c1/C=N/NC(=O)c1cccnc1 | 77.5 µM (active) | 
CCOc1cc(/C=C(\C#N)C(=O)NCc2cccnc2)ccc1O | 45.3 µM (active) | 
c1cc(CN2CCN(C3CCCCCC3)CC2)ccn1 |  | 23.8
COc1cccc2c3cccc(OC)c3c3[nH]cnc3c12 |  | 9.71
Cc1ccc(NC(=O)CN2CCC(Cc3ccccc3)CC2)cc1S(=O)(=O)N(C)C |  | 7.91
Cc1csc(=O)n1CC(=O)OC(C)C(=O)Nc1ccc(N(C)C)cc1 (centres undefined) | 56.8 µM (active) | 
N#C/C(=C\c1ccc(N2CCOCC2)o1)c1nc2ccccc2[nH]1 | 13.5 µM (active) | 
CCOC(=O)CSc1nc(N)c(C(=O)Nc2ccc(N(C)C)cc2)s1 | 32.8 µM (active) | 
CCCCN(CCCC)CCNC(=O)CSCc1ccc(C)cc1 |  | 19.8

Compound | IC50 | inhibition [%]
Cc1cc(Cl)cc(C)c1OCCOCCNCc1ccccc1 |  | 16.7
C=CCc1c(C)nc(-c2ccccc2)nc1Nc1ccc(O)cc1 | 41.3 µM (active) | 
Cc1cccc(C)c1OCCCCN1CCNCC1 |  | 22.1
O=C(O)c1cccc(N/N=C/c2cccs2)c1 | 62.5 µM (active) | 
O=c1[nH]c(/C=C\c2ccc(O)cc2)nc(O)c1[N+](=O)[O-] | 43.4 µM (active) | 
Cc1[nH]nc(-c2ccc(O)c(C)c2O)c1-c1cnn(-c2ccccc2)c1 | 70.7 µM (active) | 
CC(C(=O)N(C)Cc1ccccc1)N1CCN(C/C=C/c2ccccc2)CC1 (centres undefined) |  | 18
O=C(CCn1cnc2ccccc21)N/N=C/c1ccc(O)cc1 | 57.4 µM (active) | 
CC1CCCCN1CC(=O)Nc1ccc(N2CCCCCC2)cc1 (centres undefined) |  | 11.7
CCc1ccc(O)c(N=Cc2ccccc2O)c1 | 37.4 µM (active) | 
CN1C=CC=C/C1=C(\C#N)c1nc2ccccc2[nH]1 | 52.5 µM (active) | 
N#CC1(Nc2ccc(-c3ccc(NC4(C#N)CCCC4)cc3)cc2)CCCC1 | 11.6 µM (active) | 
Cc1ccc2c(c1)cc(C(=O)NCc1ccccc1)n2C |  | 1.98
CCOC(=O)c1sc2nc(CSc3ccccc3)nc(N3CCCN(C)CC3)c2c1C |  | 13.6
Cc1cc(C)c(C)c(S(=O)(=O)Nc2ccc(O)cc2)c1C | 48.5 µM (active) | 
COc1ccc(CN2CCN(c3ccccn3)CC2)c(OC)c1C |  | 5.26
COc1cc(/C=N/NC(=O)CCC(=O)Nc2ccc(F)cc2)ccc1O | 36.4 µM (active) | 
CCOC(=O)C1=C(O)/C(=C\c2ccc(O)c(OCC)c2)N=C1C | 52.3 µM (active) | 
COc1ccc2c(c1)-c1nc(N)sc1CC2 | 42.2 µM (active) | 
Cn1c(N2CCOCC2)c(/C=N/O)c2ccccc21 | 60.1 µM (active) | 
O=C(Nc1ccc(Oc2nnc(-c3ccccc3)c3ccccc23)cc1)c1ccccc1 |  | 6.04
CC1(C)CNc2cc(N)ccc2S1 | 26.6 µM (active) | 
CCn1c(=O)c(C(=O)CN(C)Cc2cccc(OC)c2OC)c(N)n(Cc2ccccc2)c1=O |  | 26.9
C#CCOCCOCCOCCNc1nc(N2CCN(C(=O)CCCCCCCCCCNC(=O)[C@@H](CCSC)n3cc(CCO)nn3)CC2)nc(N2CCN(C(=O)CCCCCCCCCCNC(=O)[C@H](CO)n3cc(CCCCCN)nn3)CC2)n1 |  | 1.72
C=CCOc1ccccc1CN1CCCN(C)CC1 |  | 15.9
O=C(c1cccc(Cl)c1)N1CCN(Cc2ccncc2)CC1 |  | 23.4
O=C(CSc1nnnn1C1CC1)N1CCN(c2ccc(O)cc2)CC1 | 31.5 µM (active) | 
